Laboratory results as given in PubChem BioAssay AID624483 (NMMLSC, 2012).
Hit rate of the full screen: of about 360,000 compounds, about 11,000 (3.1%) were called active. Inconclusive results (about 2%) are left out. The sample as a whole holds a higher share of actives than the screen did. A number with no mark means an inactive call. Rule as the data show it: active = fluorescence intensity above about 16000; inconclusive = no clear call, values can overlap the other calls; inactive = below that.

Assay: counter-screen for toxin protease inhibitors: compound fluorescence, primary screen, artefact control for toxin protease inhibitor project, biochemical, multiplex microsphere, HTS (AID 624483)
Details: compound autofluorescence counterscreen, microsphere flow cytometry; active compounds read high

Row | Structure (SMILES) | fluorescence intensity
1 | Cc1ccc(NC(=O)c2ccc(S(=O)(=O)NCC3CCCO3)cc2)cc1C (stereo not drawn) | 4660
2 | Cc1cc(C)nc(NC(=O)Nc2ccccc2C(F)(F)F)n1 | 21400 (active)
3 | CC(C)(C)NS(=O)(=O)c1ccc(NC(=O)C2CCCO2)cc1 (stereo not drawn) | 3950
4 | CCCCc1cc(=O)oc2cc(C)cc(OCc3nn[nH]n3)c12 | 2630
5 | O=C1OC(NC(=O)c2ccccc2)C(N2CCOCC2)=C1Cl (stereo not drawn) | 21900 (active)
6 | COc1ccc(C(=O)NC(=S)Nc2ccccc2N2CCN(S(C)(=O)=O)CC2)cc1OC | 22100 (active)
7 | CC1(C)OC(=O)C2=C(C[C@@H](C3CCCC3)O[C@@H]2c2ccc(Cl)cc2)O1 | 6120
8 | COc1ccc(S(=O)(=O)n2cnc3ccccc32)c(C)c1 | 3080
9 | CCOc1ccc(S(=O)(=O)n2ccnc2)c2ccccc12 | 5760
10 | Cc1cc(C)n2c(NCc3ccccc3)c(CC(C)C)nc2n1 | 6800
11 | Cc1ccc(Cc2c(-c3ccco3)nc3ccc(Cl)cn23)cc1 | 5920
12 | CCCNC(=O)CSc1nc(Cc2ccccc2)nc2ccccc12 | 2990
13 | O=C(OC1CC2CC1[C@H]1CCCCN1C2=O)N1CCOCC1 (stereo partly drawn) | 5270
14 | CC1(C)C(=O)C2(CCCCC2)C(=O)OC1c1cccs1 (stereo not drawn) | 20700 (active)
15 | CCOc1ccc(C(=O)NC2CCN(CC(=O)NCc3cccs3)CC2)cc1 | 4320
16 | CN[C@H]1C[C@H]2c3cc(Oc4ccccc4C)ccc3CCN2C(=O)[C@H]1[C@H](C)O | 5280
17 | Cn1c(=O)c(=O)n(C)c2cc(S(=O)(=O)NCCc3ccccc3)ccc21 | 21300 (active)
18 | Cc1ccc(-c2nc3ccc(Br)cn3c2Cc2ccccc2C(F)(F)F)cc1 | 5850
19 | C[C@H]1CN([C@@H](C)CO)C(=O)CCCn2cc(nn2)CO[C@@H]1CN(C)C(=O)Nc1ccccc1 | 2950
20 | COC(=O)C1=C(C(=O)c2ccc(C)cc2)C(c2ccccc2)n2nnnc2N1 (stereo not drawn) | 2650
21 | O=C(NCc1ccccc1Cl)C1CCN(S(=O)(=O)N2CCOCC2)CC1 | 5690
22 | C/C(=N\N)c1c(-c2ccccc2)c2cc(Br)ccc2[nH]c1=O | 3410
23 | CC(=O)Nc1cc(-c2ccc(N3CCN(C)CC3)cc2)cn2c(-c3ccc(F)cc3)cnc12 | 3850
24 | CCOCCn1c(C(C)C)nc2ccccc21 | 3860
25 | O=C(NC(=S)Nc1ccc(NC(=O)c2cccs2)cc1)c1ccc([N+](=O)[O-])cc1 | 8970

Row | Structure (SMILES) | fluorescence intensity
26 | O=C(Nc1ccc(Cl)cc1)c1csc([C@@H]2O[C@H](CO)[C@H](O)[C@H](O)[C@H]2O)n1 | 3610
27 | CCNC(=O)c1cc2c(c(-c3cccc(-c4cncnc4)c3)n1)[C@H](CCO)N(C(C)=O)C2 | 6050
28 | CC1=NNC(=O)C1CC(=O)N/N=C/c1ccncc1 (stereo not drawn) | 4920
29 | COc1cc(C(=O)NN(CCC#N)C2=NS(=O)(=O)c3ccccc32)cc(OC)c1OC | 4420
30 | COc1cc(C(=O)NCc2ccc3c(c2)cc(C)n3C)cc(OC)c1OC | 3720
31 | O=C(Nc1c(Br)cc2c(c1Br)Cc1ccccc1-2)C(F)(F)F | 3730
32 | Cc1ccc(S(=O)(=O)NCc2nc3ccccc3c(=O)n2N)cc1 | 23000 (active)
33 | CCN(Cc1cc2cc(C)ccc2[nH]c1=O)S(=O)(=O)c1ccccc1 | 16600 (active)
34 | CC(C)(C)NC(=O)COc1ccc(CNc2ccc3[nH]c(=O)[nH]c3c2)cc1 | 22600 (active)
35 | COCCN1C(=O)N(c2ccc(Cl)cc2)C(=O)C1CC(=O)Nc1cc(OC)cc(OC)c1 (stereo not drawn) | 3750
36 | COC(=O)[C@@]1(Cc2ccc(F)cc2)[C@H]2c3cc(C(=O)N(C)C)n(CCc4c[nH]c5ccc(OC)cc45)c3C[C@H]2CN1C(=O)c1ccccc1 | 6230
37 | CCOCCCN1C(=O)CN(C2CCCCC2)C(=O)C1c1ccc(OCC)c(OC)c1 (stereo not drawn) | 15500
38 | COc1cccc(CNC(=O)COc2cc(O)c3c(c2)OC(C)(C)CC3=O)c1 | 5480
39 | O=c1oc2ccccc2c(CNc2ccccc2)c1[N+](=O)[O-] | 3710
40 | CC(=O)N(CC(O)CO)c1c(I)c(C(=O)NCC(O)CO)c(I)c(C(=O)NCC(O)CO)c1I (stereo not drawn) | 5720
41 | O=C(Cc1csc(Nc2nc(=S)[nH]c3ccccc23)n1)NCCCN1CCN(c2cccc(Cl)c2)CC1 | 4240
42 | O=C(COc1ccc(S(=O)(=O)Nc2cccc(C(F)(F)F)c2)cc1)N1CCOCC1 | 4570
43 | O=C(NCc1cccnc1)c1ccc2nc([C@@H]3O[C@H](CO)[C@H](O)[C@H](O)[C@H]3O)[nH]c2c1 | 3590
44 | O=C(NCc1ccco1)C1CCCN(S(=O)(=O)c2cnc[nH]2)C1 (stereo not drawn) | 5600
45 | COc1ccc(/C=C/C(=O)c2c(O)cc(OC)cc2OC)cc1 | 5700
46 | CCOc1ccc(Cl)cc1-c1cc(C(=O)NCc2cccs2)[nH]n1 | 3900
47 | CCCC(=O)Nc1cccc(NC(=S)NC(=O)C(C)Oc2ccc(Cl)cc2Cl)c1 (stereo not drawn) | 2030
48 | Cn1sc(=O)c2cc(S(=O)(=O)NC3CC3)ccc21 | 3800
49 | O=C1NC(c2ccccc2)Oc2ccccc21 (stereo not drawn) | 3320
50 | CN(Cc1ccccc1F)c1cc2c(c3c1ccn3C)C1CCC2O1 (stereo not drawn) | 5510

Row | Structure (SMILES) | fluorescence intensity
51 | Cc1ccc(SCC2=NNC(=O)C2)cc1 | 22700 (active)
52 | CCNC(=S)Nc1ccc2c(c1)c(=O)n(C)n2Cc1ccc(Cl)cc1 | 3690
53 | Cc1ccc(NC(=S)N/N=C2/CCCc3c(C)cc(C)cc32)cc1 | 20600 (active)
54 | CCCCNC(=O)C[C@@H]1C[C@@]2(C(=O)OCC)CCC=C2N(Cc2cccc3ccccc23)C1=O | 5990
55 | CCc1nc2nc(C)c(NS(=O)(=O)c3ccc4c(c3)CCCC4)c(=O)n2[nH]1 | 4030
56 | CC(C)Cc1ccc(-c2cc3nc(NCc4cccc(Cl)c4)ccn3n2)cc1 | 3700
57 | CC[C@]12c3[nH]c4cc(CCC(=O)N(C)C)ccc4c3CCN1C(=O)[C@@H](CC(=O)NCCCn1ccnc1)C[C@@H]2C(=O)N1CCN(C(=O)C2CC2)CC1 | 3900
58 | Cc1ccc2[nH]c(=O)c(CN(CCCN(C)C)C(=O)Nc3cccc(Cl)c3)cc2c1 | 21500 (active)
59 | Cn1c(=O)c2cc(NC(=O)NCCc3cccs3)ccc2n1Cc1cccc(C(F)(F)F)c1 | 3800
60 | O=C(O)CN(Cc1ccco1)S(=O)(=O)c1ccccc1 | 3010
61 | Cc1ccc(-c2nn(-c3ccccc3)cc2C(=O)NCCCN2CCCC2=O)cc1 | 4630
62 | Cc1cccc(CCNS(=O)(=O)c2ccc(S(=O)(=O)NC3CCCC3)cc2)c1 | 23700 (active)
63 | CC1(C(=O)NCc2ccc3c(c2)OCO3)CCN1C(=O)Cc1cccs1 (stereo not drawn) | 3670
64 | Brc1ccc(-c2nnc(-c3ccccc3)o2)o1 | 24200 (active)
65 | COc1ccc(NC(=O)C2=C(C)NC(=O)NC2c2ccccc2[N+](=O)[O-])cc1 (stereo not drawn) | 4060
66 | CCN1C(=O)[C@H]2[C@@H](c3ccc(C(F)(F)F)cc3)N[C@]3(CCCN(Cc4ccc(Br)cc4)C3=O)[C@H]2C1=O | 3620
67 | O=C(Nc1ccc(N2CCOCC2)cc1)c1cccc2c(-c3ccc(F)c(F)c3)coc12 | 3990
68 | COc1ccc2c(c1OC)C(=O)OC2Nc1nc(-c2ccccc2)cs1 (stereo not drawn) | 2960
69 | CC1(C(=O)NS(=O)(=O)c2ccccc2)CCN1C(=O)Cc1ccc(-c2ccccc2)cc1 (stereo not drawn) | 3470
70 | Cc1ccc(Cc2c(-c3ccc(Cl)cc3)nc3c4ccccc4ccn23)cc1 | 4990
71 | NC(=O)c1ccc(N2CCOCC2)nc1 | 2600
72 | O=C(c1cc(-c2ccncc2)nc2ccccc12)N1CCC2(CC1)OCCO2 | 23100 (active)
73 | COc1ccc(NC(=O)C2(C)Cc3c(-c4cccc(NC(C)=O)c4)ccnc3O2)cc1 (stereo not drawn) | 3560
74 | Cc1nnsc1S(=O)(=O)Cc1ccccc1Cl | 22200 (active)
75 | CCOc1ccc(S(=O)(=O)N2CCCCCC2)c2ccccc12 | 16700 (active)

Row | Structure (SMILES) | fluorescence intensity
76 | O=S(=O)(NCc1ccccn1)c1ccc(F)cc1 | 11500
77 | Cc1cc(Cl)ccc1-c1nc(NCCN(C)C)nc2ccsc12 | 2870
78 | C=CCn1c(N)cc(=O)nc1SCC(=O)Nc1cccc2ccccc12 | 4460
79 | CCC(C)N(C)C1CCN(C(=S)Nc2ccc(OC)cc2)CC1 (stereo not drawn) | 4340
80 | Cc1nc(C(F)(F)F)ccc1C(=O)N1CCC1(C)C(=O)NS(=O)(=O)c1ccccc1 (stereo not drawn) | 2950
81 | CC1(C)CC(=O)C2=C(C1)N=C1SCCC(=O)N1C2c1ccc(C(F)(F)F)cc1 (stereo not drawn) | 22500 (active)
82 | O=C(CN1CCOCC1)Nc1c(-c2ccccc2)c2cc(Br)ccc2[nH]c1=O | 21300 (active)
83 | CC1Cc2[nH][nH]c(=O)c2C(C2CC2)O1 (stereo not drawn) | 6380
84 | Cc1cccc(-n2c(N)c(C(=O)N3CCN(C)CC3)sc2=S)c1 | 2920
85 | COCc1cc(C)nc(SCC(=O)Nc2cccc(C)c2)c1C#N | 4220
86 | CN(C)N1C(N)=C(C#N)C(c2ccc(Br)cc2)C2=C1CCCC2=O (stereo not drawn) | 4350
87 | Cc1nn(-c2ccccc2)c(C)c1NC(=O)CCl | 2020
88 | COc1ccc(N2CCN(CCNC(=O)Nc3cc(Cl)ccc3Cl)CC2)cc1 | 3500
89 | CC(C)(C)NC(=O)CSC(=Nc1ccccc1F)NC#N | 21400 (active)
90 | CCCCNc1nc2c(c(=O)n(C)c(=O)n2C)n1Cc1cccc(OC)c1 | 4560
91 | Cc1cc(Br)cn2c(Cc3ccccc3C(F)(F)F)c(-c3ccc(Cl)cc3)nc12 | 5850
92 | COc1ccc(-c2cc(C(=O)N3CCN(c4ccc(F)cc4)CC3)no2)cc1 | 6330
93 | CCOC(=O)C1(C)CCCN(C(=O)c2ccc(F)c(Cl)c2)C1 (stereo not drawn) | 3580
94 | CCC1(CC)NC(=O)N(Cc2nc3ccccc3s2)C1=O | 3380
95 | CC1(C(=O)Nc2cccc(Oc3ccccc3)c2)CCN1Cc1ccccc1Cl (stereo not drawn) | 2960
96 | COc1ccc(NC(=O)C2Cc3c(-c4ccc(Cl)cc4)ccnc3O2)cc1 (stereo not drawn) | 3760
97 | Clc1ccc(CSc2nnc3c(n2)[nH]c2ccccc23)cc1 | 3690
98 | CCOc1ccc(S(=O)(=O)Nc2nc3cc(OC)ccc3s2)cc1 | 20400 (active)
